The values below come from PubChem BioAssay.

The nature of assay [1]: A549 cell viability effects, profiling panel, calcein-AM fluorescence, 48 h, basal (AID 1162). Also: test concentration not given here. The note with it: higher = more signal.
A short description of assay [2]: adipocyte viability effects, profiling panel, cell-based, 3T3-L1 adipocytes, calcein-AM fluorescence, 48 h, basal (AID 1163). Also: test concentration not given here. The note with it: 3T3-L1 adipocytes viability, higher = more signal.
Assay [3] can be described thus: HepG2 cell viability effects, profiling panel, calcein-AM fluorescence, 48 h, basal (AID 1164). Also: test concentration not given here. The note with it: higher = more signal.
A short description of assay [4]: MM1S cell viability effects, profiling panel, calcein-AM fluorescence, 48 h, basal (AID 1165).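 Also: viability of MM1S multiple myeloma cells under basal unstimulated conditions; test concentration not given here.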 To be noted: higher = more signal.
Assay [5] can be described thus: basal RPMI8226 viability, no added stimulus, profiling panel, cell-based, calcein-AM fluorescence, 48 h, PK04 Diversity Set (AID 1166).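 Also: cells grown under basal conditions without added stimulus; test concentration not given here.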 The note with it: RPMI8226 myeloma viability, higher = more signal.
Assay [6] is described as follows: basal HepG2 mitochondrial membrane potential changes, profiling panel, cell-based, JC-1 fluorescence, 24 h, 100 nL compound (AID 1167). Also: test concentration not given here. To be noted: higher = more signal.
Assay [7] can be described thus: basal 3T3-L1 adipocyte mitochondrial potential changes, profiling panel, cell-based, JC-1 fluorescence, 3T3-L1 adipocytes, 24 h, 100 nL compound (AID 1168). Also: test concentration not given here. To be noted: JC-1 mitochondrial fluorescence, higher = more signal, called active from +8 up or from −8 down.
A short description of assay [8]: basal RPMI8226 mitochondrial membrane potential changes, profiling panel, cell-based, JC-1 fluorescence, 24 h, 100 nL compound (AID 1169). Also: test concentration not given here. The note with it: RPMI8226 myeloma, JC-1 mitochondrial potential fluorescence, higher = more signal.
Assay [9] in a line: basal MM1S mitochondrial membrane potential changes, profiling panel, cell-based, JC-1 fluorescence, 24 h, 100 nL compound (AID 1170). Also: test concentration not given here. The note with it: higher = more signal.
Assay [10] in a line: A549 lung cancer cell viability effects, profiling panel, resazurin fluorescence, 24 h, PK04 Diversity Set (AID 1171). Also: test concentration not given here. The note with it: higher = more signal, called active from +8 up or from −8 down.
Assay [11] in a line: HepG2 liver cancer cell viability effects, profiling panel, resazurin fluorescence, 24 h, PK04 Diversity Set (AID 1172). Also: test concentration not given here. To be noted: higher = more signal.
Assay [12] is described as follows: basal S. cerevisiae growth modulation, no modifier, primary screen, OD600, strain BY4716, 24 h, basal condition (AID 1173). The note with it: OD600, 24 h, higher = more signal, called active from +8 up or from −8 down.
The nature of assay [13]: MM1S myeloma cell viability, profiling panel, resazurin fluorescence, basal, 24 h, PK04 Diversity Set (AID 1174).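 Also: MM1S multiple myeloma cell line; test concentration not given here.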 To be noted: higher = more signal, called active from +8 up or from −8 down.
Assay [14] has as its target Dihydroorotate dehydrogenase (quinone), mitochondrial (Plasmodium falciparum (isolate 3D7)) (UniProt Q08210). Put plainly: PfDHODH enzyme inhibitors, primary screen, biochemical, C-terminal His tag, absorbance 600 nm (AID 1175).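 Also: recombinant parasite enzyme with a five histidine tag at its C terminus; test concentration not given here.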 To be noted: DCIP absorbance 600 nm, higher = more signal, called active from +8 up or from −8 down.
Assay [15] is described as follows: P. aeruginosa biofilm formation inhibitors, primary screen, strain PAO1, LB-PBS medium, absorbance 600 nm (AID 1176). Also: test concentration not given here. To be noted: P. aeruginosa PAO1 growth/biofilm, A600, 12 h; higher = more signal.
Assay [16] can be described thus: S. cerevisiae RM11-1a growth modifiers, primary screen, strain RM11-1a, OD600, basal, 24 h (AID 1177).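 Also: cultures grown under basal conditions with no added stressor; test concentration not given here.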 To be noted: OD600, 24 h, higher = more signal, called active from +8 up or from −8 down.
Assay [17] in a line: E. coli acrAB mutant growth effects, primary screen, E. coli filamentation inducers, strain DRC39, OD650, 24 h (AID 1178).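 Also: growth measured as culture turbidity by optical density at 650 nm; test concentration not given here.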 The note with it: higher = more signal, called active from +8 up or from −8 down.
Assay [18] can be described thus: E. coli acrAB mutant growth effects, primary screen, E. coli filamentation inducers, strain DRC39, OD650, 48 h (AID 1179).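 Also: screen aims at cell division blockers that make cells filament.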 To be noted: E. coli DRC39 delta-acrAB growth, higher = more signal, called active from +8 up or from −8 down.
The nature of assay [19]: RPMI8226 myeloma cell viability, profiling panel, resazurin fluorescence, basal, 24 h, PK04 Diversity Set (AID 1180).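 Also: RPMI8826 multiple myeloma cell line at 5000 cells per well; test concentration not given here.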 To be noted: higher = more signal.
In assay [20] the target is E3 ubiquitin-protein ligase XIAP (Homo sapiens) (UniProt P98170). Put plainly: XIAP binders, primary screen, biophysical, small-molecule microarray, fluorescence 635 nm (AID 1181).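 Also: score merges 667 nm emission and signal to noise over triplicate slides.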 To be noted: small-molecule microarray binding, higher = more signal.
E3 ubiquitin-protein ligase XIAP (Homo sapiens), sequence (P98170 whole entry, looked up): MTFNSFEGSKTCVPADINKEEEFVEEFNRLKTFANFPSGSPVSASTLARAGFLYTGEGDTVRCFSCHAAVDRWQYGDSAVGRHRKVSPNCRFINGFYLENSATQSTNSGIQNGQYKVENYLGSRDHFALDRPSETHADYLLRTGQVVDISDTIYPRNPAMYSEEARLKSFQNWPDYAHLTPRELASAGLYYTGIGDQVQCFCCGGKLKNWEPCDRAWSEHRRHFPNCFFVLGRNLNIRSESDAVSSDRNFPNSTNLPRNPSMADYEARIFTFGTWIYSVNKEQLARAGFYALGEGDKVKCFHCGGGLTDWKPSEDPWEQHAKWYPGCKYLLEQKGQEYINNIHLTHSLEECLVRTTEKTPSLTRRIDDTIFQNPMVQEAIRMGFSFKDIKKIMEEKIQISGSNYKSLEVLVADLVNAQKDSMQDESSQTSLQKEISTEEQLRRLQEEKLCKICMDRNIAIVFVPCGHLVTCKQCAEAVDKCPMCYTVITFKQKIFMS

SMILES strings stand for the structures. The source made the active and inactive calls. Unless noted, no rule for the calls is given here.

Dihydroorotate dehydrogenase (quinone), mitochondrial (Plasmodium falciparum (isolate 3D7)), sequence (Q08210 whole entry, looked up): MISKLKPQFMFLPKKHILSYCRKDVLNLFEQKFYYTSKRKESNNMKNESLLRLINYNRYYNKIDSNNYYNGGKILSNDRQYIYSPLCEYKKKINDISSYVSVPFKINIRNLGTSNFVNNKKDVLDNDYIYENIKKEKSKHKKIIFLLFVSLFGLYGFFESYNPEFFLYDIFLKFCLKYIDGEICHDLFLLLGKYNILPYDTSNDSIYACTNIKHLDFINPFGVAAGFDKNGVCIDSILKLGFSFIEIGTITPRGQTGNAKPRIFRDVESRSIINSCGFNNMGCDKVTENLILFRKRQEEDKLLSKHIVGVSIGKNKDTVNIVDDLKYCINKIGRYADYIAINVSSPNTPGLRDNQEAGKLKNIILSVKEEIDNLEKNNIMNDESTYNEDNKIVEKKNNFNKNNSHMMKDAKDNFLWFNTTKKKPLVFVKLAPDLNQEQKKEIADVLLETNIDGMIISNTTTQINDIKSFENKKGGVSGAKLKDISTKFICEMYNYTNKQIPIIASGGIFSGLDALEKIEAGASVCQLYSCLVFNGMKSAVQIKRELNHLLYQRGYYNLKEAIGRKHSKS

Take `COC(=O)[C@@]1(Cc2ccccc2)[C@H]2c3cc(C(=O)N4CCCC4)n(Cc4ccsc4Br)c3C[C@H]2CN1C(=O)c1ccccc1`: the z-score in assay [1] is -0.991; in assay [2], 0.213; in assay [3], -0.248; in [4] it was -1.54; in assay [5], -3.59; in assay [6], 1.6. Also, the z-score was -0.205 (inactive) in assay [7]; -0.804 in [8]; -1.23 in assay [9]; -0.9 (inactive) in assay [10]; -1.08 in [11]; 0.666 (inactive) in assay [12]. The z-score in assay [13] was -0.686 (inactive); in assay [15], -0.0703 (inactive); in assay [16], 1.15 (inactive); in assay [17], -0.28 (inactive); in assay [18] it was 0.139 (inactive); in [19], -3.12. Further, the figures for the composite z-score in assay [14] and in assay [20] were -0.876 (inactive) and 0.218, respectively.
As to `COc1c(C)cc(-c2cc3c(c(-c4ccccc4)n2)[Si](C(C)C)(C(C)C)OC3)cc1C`, the z-score in assay [1] was 0.33; in assay [2], -0.182; in assay [3] it was -0.43; in [4], -1.51; in assay [5], -0.515; in assay [6], -0.759. Also, the z-score in assay [7] is -0.00733 (inactive); in assay [8] it was 0.00523; in assay [9], 0.486; in [10] it was 0.51 (inactive); in [11] it was 0.0316; in [12], 0.256 (inactive). In addition, the z-score in [13] is 0.416 (inactive); in assay [15] it was 0.173 (inactive); in assay [16], -0.741 (inactive); in assay [17], 0.762 (inactive); in assay [18] it was 0.319 (inactive); in assay [19], 0.798. Besides, the composite z-score is -0.149 (inactive) in assay [14] and 0.205 in [20].
For the molecule `CC(C)(C)OC(=O)CC[C@]1(C(=O)NCCN2CCOCC2)N=C(c2ccc(OCCCO)cc2)O[C@H]1c1ccccc1N=[N+]=[N-]`, the z-score was -0.877 in assay [1]; 0.303 in [2]; 0.309 in assay [3]; -0.603 in assay [4]; -0.711 in [5]; 1.27 in assay [6]. In addition, the z-score in assay [7] is 1.21 (inactive); in [8] it was -0.683; in [9], -0.961; in assay [10] it was -0.201 (inactive); in assay [11] it was -0.0231; in assay [12] it was -0.893 (inactive). Also, the z-score in assay [13] was -1.28 (inactive); in assay [15] it was 0.494 (inactive); in assay [16], -0.279 (inactive); in assay [17], 0.23 (inactive); in assay [18], -0.635 (inactive); in assay [19], -0.565. Moreover, the composite z-score in assay [14] was 0.255 (inactive); in assay [20], -0.16.
Consider `C[C@H]1C2=C3C(CC[C@H]4C(OCc5ccc(F)cc5C(F)(F)F)OC[C@](C)([C@@H]34)N(C(=O)OC(C)(C)C)C2)C(CO)C1CO` (stereo not given in full), for which the z-score in assay [1] was -1.49; in assay [2] it was -0.723; in [3], -0.907; in assay [4], -3.22; in [5], -4.68; in [6], -0.987. Moreover, the z-score in assay [7] is -1.13 (inactive); in [8] it was -0.522; in [9], 0.0495; in [10], -0.629 (inactive); in [11], -1.49; in assay [12] it was 0.964 (inactive). The z-score in [13] is -2.08 (inactive); in assay [15], 2.31 (inactive); in assay [16], 1.04 (inactive); in [17], -1.36 (inactive); in assay [18], -0.895 (inactive); in assay [19], -1.62. Also, the values for the composite z-score in assay [14] and in assay [20] were -0.108 (inactive) and 0.147, respectively.
With `COCCOC(=O)N1C(=O)[C@@]2(c3cc(C#CCNC(N)=O)ccc31)[C@H](C(=O)N1CCCCCCC1)[C@H]1C(=O)O[C@H](c3ccccc3)[C@H](c3ccccc3)N1[C@@H]2c1ccc(O)cc1`, the z-score in [1] was 0.614; in assay [2], -0.369; in assay [3], -0.395; in assay [4] it was -0.787; in assay [5] it was 0.337; in [6] it was -2.08. Besides, the z-score in assay [7] is -0.379 (inactive); in assay [8], -0.216; in assay [9], 0.444; in assay [10], -0.171 (inactive); in assay [11] it was -0.515; in [12] it was -0.129 (inactive). Besides, the z-score in [13] was -0.97 (inactive); in [15], 0.0442 (inactive); in [16], 0.786 (inactive); in assay [17], -0.5 (inactive); in assay [18], -0.719 (inactive); in assay [19], -0.928. The values for the composite z-score in assay [14] and in assay [20] were -0.376 (inactive) and 0.0614, respectively.
With `COC(=O)[C@@]1(Cc2ccccc2)[C@H]2c3cc(C(=O)N4CCCC4)n(Cc4cc(F)cc5c4OCOC5)c3C[C@H]2CN1C(=O)c1ccccc1`, the z-score in [1] was -0.927; in [2], -0.888; in [3], 0.162; in assay [4], 0.464; in [5], -0.0133; in assay [6] it was 3.48. Moreover, the z-score is 0.0248 (inactive) in assay [7]; -0.0359 in assay [8]; -0.977 in assay [9]; -0.522 (inactive) in [10]; -0.0185 in assay [11]; 0.978 (inactive) in assay [12]. For the same molecule, the z-score in [13] was -0.523 (inactive); in [15] it was 0.122 (inactive); in [16], -0.0989 (inactive); in assay [17], -0.599 (inactive); in assay [18], -0.37 (inactive); in assay [19], -0.312. Also, the results for the composite z-score in assay [14] and in [20] were -0.354 (inactive) and 0.392, respectively.
For the molecule `COc1c(C)cc(-c2cc3c(c(Cc4ccccc4)n2)[Si](C(C)C)(C(C)C)OC3)cc1C`, the z-score in [1] is -0.983; in assay [2] it was -1.44; in assay [3] it was 0.269; in [4], -0.418; in assay [5], -0.0095; in assay [6], -1. The z-score in [7] is -0.737 (inactive); in assay [8], 0.0185; in assay [9] it was -0.00287; in [10], -0.124 (inactive); in [11], -0.683; in assay [12], 1.06 (inactive). Also, the z-score in assay [13] was -0.533 (inactive); in [15] it was 0.055 (inactive); in assay [16], 0.576 (inactive); in [17] it was -0.363 (inactive); in assay [18] it was -0.779 (inactive); in assay [19], -0.661. Moreover, the composite z-score in [14] is -0.0592 (inactive); in [20], -0.138.
Turning to `COCCOC(=O)N1C(=O)[C@@]2(c3cc(C#CCC(C(=O)OC)C(=O)OC)ccc31)[C@H](c1ccc(OCCO)cc1)N1[C@H](c3ccccc3)[C@H](c3ccccc3)OC(=O)[C@H]1[C@@H]2C(=O)N1CCN(c2ncccn2)CC1`, the z-score is -0.828 in assay [1]; 1.2 in assay [2]; -0.709 in assay [3]; -0.0585 in [4]; -1.07 in assay [5]; -0.49 in assay [6]. The z-score was 0.436 (inactive) in assay [7]; -0.262 in assay [8]; -1.53 in [9]; 1.83 (inactive) in assay [10]; 1.27 in assay [11]; 0.588 (inactive) in assay [12]. The z-score in assay [13] was -0.199 (inactive); in assay [15], 2.06 (inactive); in [16], 1.82 (inactive); in [17] it was 0.362 (inactive); in assay [18], -0.108 (inactive); in [19] it was 0.262. Moreover, the composite z-score in [14] is 1.35 (inactive); in [20], -0.22.
As for `C[C@]12C(=O)N(CCCCCCO)[C@@H]3C(=O)N(c4ccc(Cl)cc4)CC=CC31O[C@@H]1/C=C\CCCOC(=O)C12` (stereo not given in full), the z-score in assay [1] was 0.41; in [2] it was 1.23; in assay [3] it was 2.06; in assay [4], 1.61; in [5], 0.0929; in [6], 1.09. For the same molecule, the z-score in [7] is -0.317 (inactive); in assay [8], 0.655; in [9], 0.411; in assay [10], -0.0459 (inactive); in assay [11] it was -0.578; in [12], -1.3 (inactive). Besides, the z-score in [13] is 0.423 (inactive); in assay [15], -0.0558 (inactive); in [16], -1.29 (inactive); in assay [17], -0.0299 (inactive); in [18], 0.692 (inactive); in assay [19], 1.05. Further, the composite z-score in assay [14] was -0.699 (inactive); in assay [20], -0.235.
